Source: PubChem
MITF primary: human MITF inhibition, primary screen. AlphaScreen MITF homodimerization, bead proximity signal. O75030. 650,000 tested, 0.91% active. inhibition, % at 2.6 µM; in the data active = inhibition above about 50%;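 note: 0% = vehicle wells with protein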
FBW7 activator: activators of human E3 ligase FBW7; Q969H0; AlphaScreen FBW7–phospho-cyclin E peptide binding, activator screen; normalized activity (activation), % at 26.1 µM; 650,000 tested, 0.13% active; AID 1259310; in the data active = normalized activity above about 1.9%;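 note: purified mutant Fbw7 with reduced substrate affinity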
GPR151 ag: activates the human receptor GPR151 | PathHunter beta-arrestin GPR151 cells, luminescence | activation, % at 11.2 µM | 650,000 tested, 1% active | AID 1508602; in the data active = activation above about 4.9%;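 note: 0% = median of compound wells and 100% = cells with positive control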
Target sequence (Q8TDV0 whole entry, looked up): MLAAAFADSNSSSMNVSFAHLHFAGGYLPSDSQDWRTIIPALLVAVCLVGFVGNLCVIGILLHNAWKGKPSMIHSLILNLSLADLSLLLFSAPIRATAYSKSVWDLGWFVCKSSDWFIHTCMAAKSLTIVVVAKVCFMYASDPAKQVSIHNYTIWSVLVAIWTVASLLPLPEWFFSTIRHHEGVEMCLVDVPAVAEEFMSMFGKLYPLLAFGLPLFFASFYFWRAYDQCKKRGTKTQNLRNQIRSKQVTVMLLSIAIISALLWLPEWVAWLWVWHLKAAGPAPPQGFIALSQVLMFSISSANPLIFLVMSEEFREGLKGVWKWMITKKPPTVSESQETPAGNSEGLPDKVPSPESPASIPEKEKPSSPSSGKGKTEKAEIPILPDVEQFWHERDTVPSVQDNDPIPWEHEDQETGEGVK
TEAD-YAP inh: TEAD-YAP interaction inhibition; HEK-TIYL cells, TEAD-Gal4/YAP UAS-luciferase luminescence; inhibition, % at 9.12 µM; 640,000 tested, 1.4% active; in the data active = inhibition above about 32%;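 note: 0% = median of test compound wells and 100% = reference inhibitor wells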
MITF inh conf: human MITF inhibition, confirmation; inhibition, % at 2.6 µM; 4,700 tested, 16% active; shares compounds with MITF primary; AlphaScreen MITF homodimerization, biotin/His-MITF beads; AID 1259372;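 active = inhibition above a cutoff derived from the DMSO control wells, cut at about 28% in these data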;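 note: 0% = MITF dimer wells with DMSO only; inhibitors lower the bead chemiluminescence by keeping MITF from dimerizing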
AlphaScreen DR: counter-screen: compounds optically interfering with AlphaScreen; shares compounds with MITF primary; AlphaScreen optical interference counterscreen, cell-free; IC50, µM; 480 tested, 6% active; AID 1259373; call rule not given here
AS interf ctr: AlphaScreen optical interference, counter-screen; 4,700 tested, 7.6% active; LysRS AlphaScreen counterscreen, signal interference, triplicate; shares compounds with MITF primary; AID 1259376; inhibition, % at 2.6 µM;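 active = inhibition above a cutoff derived from the DMSO control wells, cut at about 30% in these data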
Numbers without * were called inactive; . = no result shown. Hits are enriched below; roughly 3.4% of the tested compounds scored in any of these assays.

SMILES	MITF primary	FBW7 activator	GPR151 ag	TEAD-YAP inh	MITF inh conf	AS interf ctr	others
COc1ccc(OCCCCOc2ccc([N+](=O)[O-])cc2)cc1	9	0	0	3	.	.
COc1cccc(CC(=O)n2nc(N)c3cc4ccc(OC)cc4nc32)c1	4	0	0	8	.	.
CCn1c2ccccc2c2cc(CN3CCN(Cc4cc(OC)c(OC)cc4[N+](=O)[O-])CC3)ccc21	82*	0	1	5	3	21
COc1cc(OC)c(OC)cc1CN1CCN(C2CCCCC2)CC1	67*	0	1	5	-2	-7
O=C(c1cccnc1)N1CCN(Cc2cccc3ccccc23)CC1	51*	-1	0	-4	-12	-8
COc1cccc(C(=O)N2CCN(Cc3ccccc3F)CC2)c1	58*	1	-1	3	13	9
C/C(=N\OCC(O)CN1CCOCC1)C1COc2ccccc2O1 (stereo unspecified)	51*	0	0	-5	-2	10
O=C(c1cn(-c2ccccc2)nc1-c1ccc2c(c1)OCCO2)N1CCOCC1	58*	0	0	-5	1	14
COC(=O)Cc1c(C)c2ccc(OCC(=O)c3ccc(Cl)s3)cc2oc1=O	2	1	-1	10	.	.
COc1ccc(C(=O)N2CCN(Cc3cccc(Br)c3)CC2)cc1	51*	0	0	-2	6	14
CCCOC(=O)c1ccc(NC(=O)c2c(O)c3c([nH]c2=O)CCCC3)cc1	-2	0	1	1	.	.
COc1cccc(CN2CCN(C3CCCCC3)CC2)c1	60*	0	0	6	-12	-4
Cc1cc(Br)ccc1OCCn1cncn1	68*	0	2	3	9	12
CC(C)(C)NC(=O)CSc1nc(C(C)(C)C)nc2ccccc12	21	0	-1	1	.	.
COc1ccc(Nc2cc(N3CCCC3)c3noc4c3c2C(=O)c2ccccc2-4)cc1	2	0	-1	-10	.	.
O=C(NCCc1ccccc1)C1CC(c2cccc(Br)c2)=NO1 (stereo unspecified)	6	0	-1	9	.	.
Cc1sc2ncn(CC(=O)NCC(=O)Nc3ccccc3F)c(=O)c2c1C	10	0	1	3	.	.
CC(=O)c1cccc(NC(=O)N2CCN(Cc3ccc(Cl)c(Cl)c3)CC2)c1	-5	0	-1	11	.	.
Cc1ncn(-c2ccc(N(C)c3ncc4cccc(-c5ccn[nH]5)c4n3)cc2)n1	58*	1	0	15	57*	10	AlphaScreen DR=>6.5
Cc1cccc(CN2CCN(C3CCC(C)CC3)CC2)c1 (stereo unspecified)	55*	0	1	-15	28*	18	AlphaScreen DR=>5.5
O=C(COC(=O)COc1ccc(Cl)cc1)NCc1ccco1	52*	0	1	0	56*	-6	AlphaScreen DR=>7.2
C(=N\Nc1cc(N2CCCC2)nc(N2CCCC2)n1)/c1ccccc1	10	0	0	8	.	.
C=CCN(CC=C)CCOc1ccc(C(=O)OC)cc1	51*	0	-3	-7	-10	-7
COc1ccc(S(=O)(=O)N2CCC(N3CCN(c4ccccc4OC)CC3)CC2)cc1	89*	1	-1	1	3	13
CCCCCCOc1ccc(C(=O)OCC(=O)c2ccccc2)cc1	-4	0	-1	9	.	.
SMILES	MITF primary	FBW7 activator	GPR151 ag	TEAD-YAP inh	MITF inh conf	AS interf ctr	others
Cc1ccc(C(=O)NN(C)C)o1	91*	0	0	-4	4	12
CCOC(=O)c1ccc(Nc2c(-c3ccc(Cl)cc3)c(=O)c2=O)cc1	2	0	0	-7	.	.
CCOc1ccc(-n2c(SC(CC)C(=O)N3CCOCC3)nc3n[nH]c(C)c3c2=N)cc1 (stereo unspecified)	-5	0	1	-12	.	.
O=C(/C=C/c1ccco1)ON1C(=O)c2ccccc2C1=O	56*	0	0	-3	35*	1	AlphaScreen DR=>6.5
COCCOC(=O)c1[nH]c2c(c1C)C(=O)CC(c1ccc(N(C)C)cc1)C2 (stereo unspecified)	0	0	1	-7	.	.
N#C/C(=C\C=C\c1ccco1)C(N)=S	65*	-1	-1	0	60*	87*
CC(C)CC1(C2CCN(Cc3cccnc3)CC2)NC(=O)N(CCc2cccs2)C1=O (stereo unspecified)	7	1	1	-7	.	.
COC(=O)C1CCN(C(=O)/C(=C\c2ccccc2)c2ccccc2)CC1	-2	0	1	0	.	.
CCOC(=O)CCN(Cc1cc(OC)ccc1OC)S(=O)(=O)c1cccc(Cl)c1	2	0	4	-2	.	.
COc1ccccc1-n1c(=S)sc2c(=O)n(-c3ccccc3)c(SCC(=O)c3ccc(Cl)cc3)nc21	68*	0	0	-9	0	0
COc1cccc(CN2CCN(C3CCC(C)CC3)CC2)c1OC (stereo unspecified)	70*	0	-1	-12	17	-3
O=[N+]([O-])c1ccc(S(=O)(=O)N2CCN(Cc3ccccc3Cl)CC2)cc1	62*	0	2	-3	15	15
O=C(O)CCC(C(=O)O)N1C(=O)/C(=C/c2ccccc2)SC1=S (stereo unspecified)	3	0	-2	6	.	.
CC(NCc1ccccc1)C1COc2ccccc2O1 (stereo unspecified)	58*	0	0	-7	-4	-5
CC(C)CN(CC(C)C)C(=S)NC1CCCCC1	69*	0	0	5	8	8
CCOc1ccc(NC(=O)CCCCCN2C(=O)c3cccc4cccc(c34)C2=O)cc1	3	0	0	2	.	.
COc1ccc(C(=O)Nc2cc(C)ccc2O)c(OC)c1	6	0	1	-52	.	.
COc1cccc(OCCNC(=O)/C=C/c2ccc(-c3ccccc3)cc2)c1	-15	0	0	16	.	.
COc1ccc(CN2CCN(Cc3ccc4c(c3)OCO4)CC2)cc1	64*	0	0	-3	14	13
CC(=O)c1ccccc1OCC(O)CN1CCN(CCO)CC1 (stereo unspecified)	5	0	1	-1	.	.
CCOC(=O)c1c(NC(=O)CN2CCOCC2)sc(C)c1C	1	0	1	5	.	.
CCN1CCN(CC(=O)N/N=C/c2ccccc2)CC1	70*	1	-2	-1	1	16
Cc1ccnn1-c1nc(-c2ccco2)cc(C(F)(F)F)n1	-24	0	0	-4	.	.
